Laboratory results taken from ChEMBL document CHEMBL3988442, “University of Dundee, Small-Polar-MMV Screening Library” (2021).
Screen size: about 48,000 compounds; about 13,000 (27%) showed an effect of 50% or more. The list shows a part of the results.

system: Wolbachia pipientis; assay: Anti-Wolbachia Cell-Based Screen; type: functional; parameters: scale not given: in the data most compounds retested in dose-response had high values; conditions: 5 µM

In order of rising “Percent Effect” value:
1. FC(F)Oc1ccccc1CN1CCCC(c2nccn2CC2CC2)C1 (stereo not given)  -15.63%
2. CCOc1nnc(CN2CCC(c3cc4ccccc4[nH]3)CC2)s1  -12.75%
3. Cc1cc(C)n(CC(C)NC(=O)c2cc(CN3CCC(O)CC3)on2)n1 (stereo not given)  -12.5%
4. Cn1ccnc1CN1CCCC(Cc2ccccn2)C1 (stereo not given)  -12.05%
5. CC(C)CS(=O)(=O)CCNc1ncccn1  -11.8%
6. CNC(=O)NC(=O)CN1CCCC(Cc2ccccc2OC)C1 (stereo not given)  -10.54%
7. O=C1CCCCN1CCCNCc1cnc(C2CCC2)s1  -10.31%
8. OCCN(Cc1cccnc1)c1ncc(Br)cn1  -8.725%
9. COC(=O)C1(NCc2nc(C)c(C)o2)CCC(C)CC1 (stereo not given)  -8.144%
10. CCOc1ncccc1NC(=O)c1sccc1C  -6.226%
11. CC(=O)c1cccc(OCCCC(=O)NC(C#N)CC(C)C)c1 (stereo not given)  -6.212%
12. Cc1cc(C(F)(F)F)nc(CNC(=O)C2CCCCCN2C)n1 (stereo not given)  -5.462%
13. CC(=O)NCCCC(=O)NC1(c2ccc(Cl)c(Cl)c2)CC1  -4.491%
14. Cc1nccn1Cc1nnc(C2CCCN(Cc3cccnc3)C2)n1C (stereo not given)  -3.702%
15. Cc1cc(S(=O)(=O)N2CCOCC2C#N)ccc1F (stereo not given)  -3.602%
16. Cn1ccnc1C1CCN(CCN2CCOCC2)CC1  -3.118%
17. CC(=O)N[C@@H]1CN(CC(=O)NCc2ccccc2C)C[C@H]1C(C)C  -3.086%
18. Cn1cnc(S(=O)(=O)NCCN2CCCCCC2=O)c1Cl  -2.808%
19. c1cn(CC2CC2)c(C2CCN(CCC3CCOC3)CC2)n1 (stereo not given)  -2.095%
20. CC(C(=O)N1CCCC1)N1CCC(c2nccn2CC2CCC2)CC1 (stereo not given)  -1.675%
21. Cc1ccccc1CN1CCN(Cc2nccn2C)CC1  -1.21%
22. Cn1ccnc1CN1CCN(CCOc2ccccc2C#N)CC1  -0.4037%
23. CC(=O)N1CCC(N2CC[C@H](c3nc4cc(C)ccc4o3)C2)CC1  -0.1678%
24. COCCCC(=O)N1CC(=O)Nc2cc(Br)ccc21  -0.04468%
25. Cc1ccccc1C(C(=O)NCCN1CCC(CO)CC1)N(C)C (stereo not given)  -0.033%
26. CCS(=O)(=O)c1ncc(CN2CCSCC2)n1CCc1ccccc1  0.5583%
27. Cc1cc(C(=O)Nc2ccc(OCC3CCOCC3)cc2)[nH]n1  0.7277%
28. CCC(NC(=O)Cn1ccc(=O)n(C)c1=O)c1ccc(OC)cc1 (stereo not given)  1.056%
29. COc1ccc(C(O)CNC(=O)Cn2ccc(=O)n(C)c2=O)cc1 (stereo not given)  1.675%
30. CCC(NC(=O)Cn1ccc(=O)n(C)c1=O)c1ccccc1OC (stereo not given)  2.411%
31. CCn1c(C2CCCN(Cc3nccn3CCOC)C2)nn(C)c1=O (stereo not given)  3.298%
32. COc1ccc(C)cc1C(C)NC(=O)NCCCn1cncn1 (stereo not given)  6.959%
33. O=C(c1ccccn1)N1CCCC(c2nccn2CC2CCC2)C1 (stereo not given)  7.496%
34. CN1CCN(S(=O)(=O)c2ncn(C)c2Cl)CC1  8.331%
35. Cc1nccn1CCC(=O)N1CCCN(CCCc2ccccc2)CC1  9.498%
36. Cn1ccnc1CN1CCC(CCC(=O)Nc2ccccc2Cl)CC1  11.71%
37. CCC1CC(=O)NCc2nc3sc(C)cn3c21 (stereo not given)  11.81%
38. CN1CCOC[C@H]1c1nc(C(C)(C)C)c[nH]1  12.45%
39. N#Cc1ccccc1CN1CCCC(c2nccn2CC2CCC2)C1 (stereo not given)  17.05%
40. COCCCc1nc(-c2ccc(S(=O)(=O)N3CCCC3)cc2)cs1  23.72%
41. CCN1CCN(S(=O)(=O)c2ncn(C)c2Cl)CC1  25.01%
42. CCn1ccnc1CN(C)C1CCCN(CCCc2ccccc2)C1 (stereo not given)  28.9%
43. Cc1nccn1CCCN1CCC(c2nccn2CC2CCC2)CC1  81.99%
44. COCCCN1CCCC(c2nccn2CC2CCC2)C1 (stereo not given)  85.63%
45. Cc1nccn1CCCN1CCCC(c2nccn2CC2CCC2)C1 (stereo not given)  94.54%
46. Cc1nccn1CCCN1CCCC(c2ccccc2)C1 (stereo not given)  96.96%
47. Cc1ccccc1CNC(=O)C1CCN(Cc2nccn2C)CC1  101.3%
48. Cn1ccnc1CN1CCC(Cc2ccccn2)CC1  101.7%
49. Cc1nccn1CCCN1CCCC(c2nccn2C)C1 (stereo not given)  103.4%
50. Cn1cnc(S(=O)(=O)NCCCN2CCCCCC2=O)c1Cl  103.8%
51. Cn1cnc(S(=O)(=O)NCCCN2CCCC2=O)c1Cl  106%
52. Cc1ccccc1CNC(=O)CN1CCCC(Cc2nccn2C)C1 (stereo not given)  107%
53. Cc1cc(C(F)(F)F)nc(C2CCCN2S(C)(=O)=O)n1 (stereo not given)  108.4%
54. COc1ccc(C)cc1C(C)NC(=O)Cn1ccc(=O)n(C)c1=O (stereo not given)  121.4%
55. COc1ccc(C(C)NC(=O)Cn2ccc(=O)n(C)c2=O)cc1F (stereo not given)  127.2%
